A selection: hits, their analogues and other compounds. The true share with any hit is near 0.79%.
phage Ecoli inh – E. coli growth loss with phage present; growth absorbance; inhibition, % at 11.9 µM; 0.26% of 360,000 active; in the data active = inhibition above about 11%
AI-2 QS modul – modulators of Vibrio harveyi AI-2 quorum sensing system; Vibrio harveyi JMH597 AI-2 luminescence/OD600 ratio, 9 h; hits give low values; strain lacks LuxN and CqsS sensors; 0 = neutral-control median; activity change, % at 7.5 µM; 0.4% of 300,000 active; AID 2094; in the data active = activity change below about -75%, passing the limit was not always enough; inconclusive = no clear call, values can overlap the other calls;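 also: luminescence divided by OD600 gain over 9 h not by final OD600 alone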
Tat transport – E. coli Tat transport inhibition; inhibition, % at 10 µM; AID 488895; E. coli MC4100 TorA-mCherry Tat export, fluorescence; 0.036% of 340,000 active;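 active = mean replicate inhibition at least 50% and at least half of replicates individually reaching 50%; inconclusive = only one of the two criteria met; inactive = neither criterion met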;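 also: exported cargo escapes ClpAP degradation while cytoplasmic cargo is degraded and loses fluorescence; 0% = median of neutral control wells and 100% = median of NaSCN control wells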
AddAB inh – less growth of phage-infected E. coli with AddAB; E. coli expressing H. pylori AddAB, absorbance growth; inhibition, % at 11.9 µM; 0.29% of 330,000 active; AID 435030; in the data active = inhibition above about 12%;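 also: 0% = vehicle wells of infected cells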
E coli growth-1 – bacterial growth inhibition, counter-screen for AddAB inhibitors | AID 449728 | 0.27% of 330,000 active | E. coli V3065 growth, OD600 absorbance, 18 h | inhibition, % at 11.9 µM;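 active = inhibition above the campaign's mean inhibition across all tested compounds plus 3 SD, cut at about 9.9% in these data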;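 also: uninfected addAB+ strain grown without phage in ampicillin broth; 0% = DMSO wells and 100% = ciprofloxacin 0.95 µg/ml wells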
E coli growth-2 – inhibitors of Escherichia coli growth; 0.21% of 330,000 active; OD600, 23 h; hits give low values; OD600 absorbance (test concentration not listed);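 active = OD600 absorbance below the run mean of sample wells minus 3.6 SD, in any replicate, cut at about 0.56 in these data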
An asterisk follows results filed as active; u = inconclusive; x = no result given.

SMILES	phage Ecoli inh	AI-2 QS modul	Tat transport	AddAB inh	E coli growth-1	E coli growth-2
NC(=NO)c1ccc(Cl)cc1Cl	x	x	x	x	x	0.58
O=C(Nc1nnc(C2=COCCO2)o1)c1cccc(Br)c1	-3	21	0	3	-3	0.48*
CCn1cc(C=C2SC(=O)N(CC(=O)Nc3ccc4c(c3)OCO4)C2=O)c2ccccc21	x	x	x	x	x	0.69
C=C1c2cccc(O)c2C(=O)C2C(=O)[C@]3(O)C(=O)C(C(N)=O)C(=O)C(N(C)C)C3C(O)C12 (some centres not stated)	x	x	x	x	x	0.067*
CC(/C=C/c1ccc2c(c1)OCO2)=NNC(=O)CNc1ccc(C)cc1	x	x	x	x	x	0.72
O=C(O)c1ccc(N/N=C/c2c(F)cccc2Cl)cc1	1	-79*	-4	-3	-2	x
CCCc1cc(=O)n2[nH]cc(-c3ccc(Cl)cc3)c2n1	-5	-47	-3	x	x	0.35*
Cc1nonc1C(=O)N/N=C/c1ccc(O)cc1O	0	-88*	-8	1	-4	x
C=C1C(O)C(CC(C)C)N(Cc2ccccc2Br)S1(=O)=O (configuration not stated)	x	x	x	x	x	0.71
O=C(COc1ccccc1)Nc1nnc(-c2ccccc2Cl)o1	-6	-79*	0	2	-4	x
Nc1ccc(CCC(=O)N2CCCC2)cc1	2	5	2	x	x	0.71
C=C1CCC2C(C)(C)C(O)CC[C@@]2(C)C1COc1cc(=O)oc2ccccc12 (some centres not stated)	x	x	x	x	x	0.65
Nc1nc2ccccc2n1Cc1ccc(Cl)c(Cl)c1	-2	11	13	3	3	0.44*
CSc1ccc(C=NNC(=O)c2cccs2)cc1	x	x	x	x	x	0.71
OC(c1cc(-c2ccc(C(F)(F)F)cc2)nc(C(F)(F)F)c1)C1CCCCN1 (configuration not stated)	7	11	12	3	6	0.49*
O=C1NC(Cc2ccccc2)C(=O)N1Cc1ccccc1 (configuration not stated)	2	x	-4	x	x	0.64
Cc1ccc(C2(C)NC(=O)N(CC(=O)NNC(=O)c3cc(C)oc3C)C2=O)cc1 (configuration not stated)	1	-79*	-2	1	2	0.6
S=C(NCc1ccccc1)Nc1ccc(Cl)cc1	5	-57	-7	4	6	0.6
N#Cc1ccc(NC(=O)NN2CCCCCC2)cc1	10	x	12	x	x	0.53*
CCn1cc(C(=O)N[C@@H](C)C(=O)OC)c(=O)c2cc3c(cc21)OCO3	1	8	0	5	8	0.084*
Cn1ncc(C#N)c1N=CN(Cc1ccccc1)Cc1ccccc1	x	x	x	x	x	0.7
CN1CCN(C(=O)C2=CC(C3CC3)CC(OCc3ccc(CO)cc3)O2)CC1 (configuration not stated)	x	x	x	x	x	0.71
CC(=O)NC(c1cc(Cl)c2cccnc2c1O)C(C)C (configuration not stated)	8	x	0	4	-1	0.67
O=C(NN=C/C(Cl)=C/c1ccc([N+](=O)[O-])cc1)C(=O)Nc1ccccc1C(=O)O	x	x	x	x	x	0.65
CCN1C(=Cc2ccc3ccccc3[n+]2CC)Sc2cc(C)ccc21	x	x	x	x	x	0.36*
SMILES	phage Ecoli inh	AI-2 QS modul	Tat transport	AddAB inh	E coli growth-1	E coli growth-2
Cc1ccnc(NC(=O)CNC(=O)c2ccc(Br)o2)c1	5	-85*	2	3	2	0.68
COc1cc2nc(N(C)C)nc(N)c2cc1OC	0	26	-4	1	-2	0.76
NCCOc1ccc(C23CC4CC(CC(C4)C2)C3)cc1	4	48	8	-2	0	0.47*
CC(C)N1CCc2c(sc(NC(=O)c3ccc(S(=O)(=O)N4CCc5ccccc54)cc3)c2C(N)=O)C1	x	30	62*	1	-1	0.72
CS(=O)(=O)c1ccc(C(O)C(CF)NC(=O)C(Cl)Cl)cc1 (configuration not stated)	x	x	x	x	x	0.06*
O=[N+]([O-])c1ccc(C=NN=Cc2ccc([N+](=O)[O-])o2)o1	x	x	x	x	x	0.56
O=C(O)c1cc(NN=Cc2ccc(-c3ccc(F)cc3)o2)ccc1Cl	x	x	x	x	x	0.69
O=C(COc1cccc2cccnc12)NN=C1SCC(=O)N1Cc1ccccc1	x	x	x	x	x	0.68
COc1ccc(C=NNc2cc(C)nc3ccccc23)cc1	x	x	x	x	x	0.49*
CC(=O)/C=C/n1c(=S)oc2ccccc21	4	-96*	x	6	1	0.63
Cc1ccc(C)c(C(O)=C2C(=O)C(=O)N(CCCn3ccnc3)C2c2cccnc2)c1 (configuration not stated)	x	x	x	x	x	0.68
O=C(/C=C/c1ccccc1Cl)c1ccc(O)cc1	-2	u	9	1	-1	0.61
O=C1COc2ccc(S(=O)(=O)Nc3ccc4c(c3)OCO4)cc2N1	5	-69	0	6	-1	0.68
Cc1ccc(NC(=O)CC2SC(=Nc3nccs3)N(C)C2=O)cc1C (configuration not stated)	x	x	x	x	x	0.69
Oc1c(CN2CCN(c3ccccc3)CC2)cc(Br)c2cccnc12	5	8	5	9	4	0.46*
COc1ccc(C)c2sc(=NC(=O)c3ccc(C(C)=O)cc3)n(C)c12	2	25	-7	3	0	0.66
CSC(=S)N/N=C/c1ccc(Br)cc1	8	-13	-5	5	5	x
S=C(NCc1ccco1)Nc1ccc(Cl)c(Cl)c1	9	-32	-3	9	8	0.47*
COc1cc(Br)cc(C=NN(CCO)C2=NS(=O)(=O)c3ccccc32)c1OC	x	x	x	x	x	0.7
Cc1cc(/C=C2\Sc3ccccc3N2C)cc(C)[n+]1CC1CCCO1 (configuration not stated)	3	x	-16	x	x	0.46*
CC(=O)OC1CCC2C3CCc4cc(O)ccc4C3CC[C@]12C (some centres not stated)	x	x	x	x	x	0.75
Cc1[nH]n(-c2cccc(Cl)c2)c(=O)c1C=Nn1c(C)nc2ccccc2c1=O	x	x	x	x	x	0.65
O=C(Nc1nnc(C2=COCCO2)o1)c1cccc([N+](=O)[O-])c1	0	23	-5	2	2	0.75
Cc1cnnn1-c1ccc(C(=O)CCl)cc1	2	33	-16	3	2	0.51*

Compound activity from PubChem BioAssay.
